# Measured values: PubChem BioAssay (NCATS)
# Results filed as inconclusive are left out. Where a call stands in place of a potency, no number is given. Active and inactive are the calls of the source. Unless noted, calls follow the shape of the dose curve; as a rule, active = well fitted curve in the direction sought with a large enough effect; inconclusive = small, poorly fitted or top-dose-only effect, or another doubt; inactive = no such curve, though single readings can be large; an effect the other way counts as inactive or inconclusive.
# Tests used:
# [1] = qHTS Assay for Identification of Small Molecule Antagonists for Thrombopoietin (TPO) Signaling Pathway (AID 918); settings: TPO-dependent cell signaling reporter, antagonist mode; also: potency is read from the fitted curve at half-maximal effect; nearly all actives have a fitted effect of over 60% in size
# In short: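 Murine Ba/F3 cells stably expressing human TPO receptor and a Glycoprotein IIb promoter–luciferase reporter were IL-3-starved overnight, treated with compounds plus TPO (26 pM final, its EC50) for 24 hrs at 37 C, then read by luminescence.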
# [2] = qHTS Assay for Identification of Small Molecule Antagonists for NFkB Signaling Pathway (AID 895; active = well fitted inhibition curve with a large enough effect in the signal ratio, with a control signal flat, not every such curve was filed as active; the % refers to the signal ratio); settings: NFkB beta-lactamase reporter cells, FRET ratio 460/530, stimulated with 10 pM TNF alpha; series mostly up to 38.3 µM
# In short: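 NFkB-bla ME-180 cervical carcinoma cells with beta-lactamase reporter under NFkB response element; compounds added, then TNF alpha at 10 pM final (EC50), 5 h at 37 C. LiveBLAzer substrate 2 h, room temperature; emission 460/530 nm at 405 nm excitation.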
# [3] = qHTS Assay for Identification of Small Molecule Agonists for Thrombopoietin (TPO) Signaling Pathway (AID 917); settings: TPO signaling pathway reporter cells, agonist qHTS, stimulated with TPO at its EC50; series mostly up to 38.5 µM
# In short: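 Murine Ba/F3 cells stably expressing human TPO receptor and a Glycoprotein IIb promoter–luciferase reporter were IL-3-starved overnight, then treated with compounds plus TPO (26 pM final, its EC50) for 24 hrs at 37 C; luminescence was read.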
# [4] = biological target: Muscarinic acetylcholine receptor M1 (Rattus norvegicus) (UniProt P08482); assay: qHTS Assay for Antagonists of Acetylcholine Muscarinic M1 Receptor: Measurement of IP-One Response (AID 944); settings: CHO-M1 cells, IP-One HTRF, antagonist mode; series mostly up to 46.1 µM; also: nearly all actives have a fitted effect of over 75% in size
# In short: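 CHO cells expressing rat M1 receptor, recovered overnight, were pre-incubated 10 min with compound, then stimulated 30 min with carbachol at EC80 (200 nM) in LiCl-containing buffer, pH 7.4. IP1 accumulation was read by HTRF (620/665 nm).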
# [5] = biological target: Muscarinic acetylcholine receptor M1 (Rattus norvegicus) (UniProt P08482); assay: qHTS Assay for Antagonists of Acetylcholine Muscarinic M1 Receptor: Kinetic Measurement of Intracellular Calcium Response (AID 943); settings: M1-expressing cells, kinetic intracellular calcium fluorescence; series mostly up to 35.3 µM;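 also: Fluo-4 calcium signal as peak divided by basal fluorescence over 4 min; nearly all actives have a fitted effect of over 75% in size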
# In short: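 CHO cells stably expressing rat M1 were loaded with no-wash Fluo-4 dye for 1 h at 37C, pre-incubated 10 min with compound, then challenged with EC80 carbachol (100 nM final); kinetic calcium read 4 min, peak/basal ratio.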
# [6] = biological target: Pyruvate kinase PKM (Homo sapiens) (UniProt P14618); assay: qHTS Assay for Activators of Human Muscle Pyruvate Kinase (AID 954; active = well fitted curve in the direction sought with a large enough effect, not every such curve was filed as active); settings: purified human muscle pyruvate kinase, luciferase-coupled luminescence, 1 h; series mostly up to 57.5 µM
# In short: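 Luminescence from a luciferase ATP-detection/stop reagent reported PKM2 activity. Reactions contained 0.1 nM purified human enzyme, 0.5 mM PEP, 0.1 mM ADP and 7 mM MgCl2 at pH 7.2, run 1 h at RT.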
# [7] = biological target: Rap guanine nucleotide exchange factor 4 (Homo sapiens) (UniProt Q8WZA2); assay: Confirmatory qHTS for agonist of cAMP-regulated guanine nucleotide exchange factor 4 (EPAC2) (AID 1645884); settings: EPAC2 GEF activity, Rap1B-BODIPY-GDP fluorescence, percent relative to cAMP agonist control; series mostly up to 154 µM;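 also: nucleotide exchange releases bodipy-GDP from Rap1 and this lowers its fluorescence; nearly all actives have a fitted effect of over 65% in size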
# [8] = biological target: Rap guanine nucleotide exchange factor 4 (Homo sapiens) (UniProt Q8WZA2); assay: Confirmatory qHTS for antagonist of cAMP-regulated guanine nucleotide exchange factor 4 (EPAC2) (AID 1645885); settings: EPAC2 Rap1B-BODIPY-GDP exchange fluorescence, biochemical; series mostly up to 114 µM; also: nearly all actives have a fitted effect of over 25% in size; also: potency is read from the fitted curve at half-maximal effect
# [9] = biological target: Rap guanine nucleotide exchange factor 3 (Homo sapiens) (UniProt O95398); assay: Confirmatory qHTS for antagonist of cAMP-regulated guanine nucleotide exchange factor 3 (EPAC1) (AID 1645880); settings: EPAC1 Rap1B-BODIPY-GDP exchange, fluorescence; series mostly up to 115 µM; also: nearly all actives have a fitted effect of over 55% in size
# In short: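 Nucleotide exchange uses 100 nM EPAC1, 250 nM RAP1B-BODIPY-GDP and 50 uM GDP, with compounds in a concentration-titration series. After 5 min at room temperature, fluorescence (480 nm ex/540 nm em) is read every 5 min for 30 min. Data are normalized to control ATA and DMSO.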
# [10] = Viability counterscreen for antagonist of constitutive androstane receptor (CAR) against the NCATS DSHEA and TCM libraries (AID 1794837); settings: CAR reporter cell line viability counterscreen, qHTS; series mostly up to 40 µM;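 also: compound exposure lasted 24 h before viability reading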
# In short: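 HepG2-CYP2B6-hCAR cells (2,500/well) were allowed to attach for 5 h, then exposed to compounds with 48 uM CITCO for 24 h at 37C. Viability was read by CellTiter-Fluor fluorescence after 1 h.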
# [11] = Viability counterscreen for agonist of constitutive androstane receptor (CAR) against the NCATS DSHEA and TCM libraries (AID 1794838); settings: HepG2 cell viability counterscreen, CAR agonist assay, co-treated with 0.75 µM CAR antagonist; series mostly up to 40 µM
# In short: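 HepG2-CYP2B6-hCAR cells (2,500/well) attached 5 h, then got compounds plus 0.75 uM PK11195 final. After 24 h at 37C, viability read by CellTiter-Fluor fluorescence (Ex/Em 405/540 nm).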
# [12] = biological target: Nuclear receptor subfamily 1 group I member 3 (Homo sapiens) (UniProt Q14994); assay: Primary qHTS for agonist of constitutive androstane receptor (CAR) against the NCATS DSHEA and TCM libraries (AID 1794839); settings: CAR agonist reporter cells, qHTS luminescence, CAR antagonist co-added at 0.75 µM; series mostly up to 40 µM;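 also: HepG2 cells expressing human CAR with a CYP2B6 reporter plus PK11195 antagonist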
# In short: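 HepG2-CYP2B6-hCAR cells (2,500/well) were attached for 5 h, then treated for 24 h at 37 °C with compounds plus 0.75 µM PK11195. Luciferase luminescence (ONE-Glo) was read, with CellTiter-Fluor viability (Ex/Em 405/540 nm).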
# [13] = HepG2 viability counterscreen (readout 2: ATP content) against the NCATS DSHEA and TCM libraries (AID 1794840); settings: ATP content luminescence; series mostly up to 27.3 µM;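 also: HepG2 cells exposed to substances for about 24 h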
# In short: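 HepG2 cells (1,000 cells/well) attached ~4 h, then treated ~24 h at 37C with substances. Protease activity read by GF-AFC (25 uM final, 30 min, Ex/Em 380/510 nm); ATP content then by CellTiter-Glo luminescence.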
# [14] = biological target: Glutathione peroxidase 1 (Homo sapiens) (UniProt P07203); assay: Primary qHTS Assay for Inhibitors of Recombinant Selenoprotein Glutathione Peroxidase 1 (GPX1) (AID 1845191); settings: recombinant GPX1, GR-coupled NADPH fluorescence, 15 min; series mostly up to 48.8 µM; also: nearly all actives have a fitted effect of over 65% in size
# In short: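 Recombinant GPX1 (10 nM final) was preincubated with compound for 30 min at room temperature, then reacted with 1 mM GSH, 0.5 mM CHP, 0.5 mM NADPH and 100 nM glutathione reductase; NADPH fluorescence (340/450 nm) was read at 0 and 15 min.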
# [15] = biological target: Phospholipid hydroperoxide glutathione peroxidase GPX4 (Homo sapiens) (UniProt P36969); assay: Primary qHTS Assay for Inhibitors of Recombinant Selenoprotein Glutathione Peroxidase 4 (GPX4) (AID 1845192); settings: recombinant GPX4, GR-coupled NADPH fluorescence, 15 min; series mostly up to 50 µM; also: nearly all actives have a fitted effect of over 65% in size
# In short: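 GR-coupled readout: 100 nM GR, 1 mM GSH, 0.5 mM NADPH; NADPH fluorescence (ex 340/em 450 nm) read at t=0 and after 15 min RT. GPX4 200 nM, preincubated 30 min with compound; substrate 0.5 mM CHP.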
# [16] = biological target: Pyruvate kinase (Leishmania mexicana) (UniProt Q27686); assay: qHTS Validation Assay for Inhibitors of Leishmania Mexicana Pyruvate Kinase (AID 945); settings: purified L. mexicana pyruvate kinase, enzyme activity, E451W mutant enzyme; series mostly up to 57.5 µM
# In short: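 LmPYK E451W 0.2 nM; 0.5 mM PEP, 0.1 mM ADP, 7 mM MgCl2, 50 mM KCl, imidazole pH 7.2, 0.01% Tween 20, 0.05% BSA; 1 h RT; PKLight luminescence; DMSO-normalized.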
# [17] = Confirmation and Secondary Assay for Modulators of Hemoglobin Beta Chain Splicing at IVS2 654 locus (AID 910); settings: HeLa EGFP-654 splicing reporter, GFP fluorescence, 48 h; series mostly up to 46.1 µM;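 also: per-well total GFP intensity by laser scanning cytometry after 2-day treatment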
# In short: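 HeLa cells stably carrying EGFP interrupted by mutant beta-globin IVS2-654 intron (CMV-driven) were treated with compound for 2 days at 37C; corrected splicing was scored as total peak GFP intensity per well (488 nm excitation, 500-520 nm emission).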
# [18] = Confirmation and Secondary Assay for Modulators of Hemoglobin Beta Chain Splicing at IVS2 705 locus (AID 930); settings: HeLa EGFP-705 splicing reporter, GFP fluorescence, 48 h; series mostly up to 46.1 µM;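 also: HeLa cells stably expressing the EGFP-705 splicing reporter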
# In short: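 HeLa cells stably carrying EGFP interrupted by mutant beta-globin IVS2-705 intron (CMV-driven) were seeded at 500 cells/well, treated next day with compound for 2 days at 37C; corrected splicing restores EGFP, read as total peak GFP intensity per well.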
# [19] = biological target: Alpha-galactosidase A (Homo sapiens) (UniProt P06280); assay: Counterscreen for Glucocerebrosidase Inhibitors: qHTS Assay for Human alpha-Galactosidase at pH 4.5 (AID 992); settings: purified enzyme, fluorogenic substrate; series mostly up to 76.9 µM
# In short: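 Enzyme at 2 nM final was combined with compound (0.7 nM to 77 uM) and 80 uM 4-methylumbelliferyl alpha-D-galactopyranoside in 50 mM citric acid, 0.005% Tween-20, pH 4.5. After 20 min at room temperature, fluorescence was read (Ex 365/Em 440 nm); AC50 came from Hill fits.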
# [20] = qHTS drug screen for cell cycle checkpoint inhibitors in PARPi-resistant BRCA-mutant ovarian cancer cell lines. (AID 1963452; calls by dose curve); settings: PEO1/OlaR viability, CellTiter-Glo luminescence, 96 h, stronger effect = lower value
# In short: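 PEO1, PEO4 and PEO1/OlaR ovarian cancer cells, 600 per well, exposed 96 h at 37C to a dilution series. Viability read by CellTiter-Glo luminescence, normalized to DMSO and empty wells; activity summarized as Z-AUC.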
# Phospholipid hydroperoxide glutathione peroxidase GPX4 (Homo sapiens), sequence (P36969 whole entry, looked up): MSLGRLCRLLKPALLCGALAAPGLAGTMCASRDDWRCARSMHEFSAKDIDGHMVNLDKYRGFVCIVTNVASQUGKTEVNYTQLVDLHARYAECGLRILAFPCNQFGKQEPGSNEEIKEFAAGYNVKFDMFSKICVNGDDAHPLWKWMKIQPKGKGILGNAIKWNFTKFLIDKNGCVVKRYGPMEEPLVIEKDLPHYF
# Rap guanine nucleotide exchange factor 4 (Homo sapiens), sequence (Q8WZA2 whole entry, looked up): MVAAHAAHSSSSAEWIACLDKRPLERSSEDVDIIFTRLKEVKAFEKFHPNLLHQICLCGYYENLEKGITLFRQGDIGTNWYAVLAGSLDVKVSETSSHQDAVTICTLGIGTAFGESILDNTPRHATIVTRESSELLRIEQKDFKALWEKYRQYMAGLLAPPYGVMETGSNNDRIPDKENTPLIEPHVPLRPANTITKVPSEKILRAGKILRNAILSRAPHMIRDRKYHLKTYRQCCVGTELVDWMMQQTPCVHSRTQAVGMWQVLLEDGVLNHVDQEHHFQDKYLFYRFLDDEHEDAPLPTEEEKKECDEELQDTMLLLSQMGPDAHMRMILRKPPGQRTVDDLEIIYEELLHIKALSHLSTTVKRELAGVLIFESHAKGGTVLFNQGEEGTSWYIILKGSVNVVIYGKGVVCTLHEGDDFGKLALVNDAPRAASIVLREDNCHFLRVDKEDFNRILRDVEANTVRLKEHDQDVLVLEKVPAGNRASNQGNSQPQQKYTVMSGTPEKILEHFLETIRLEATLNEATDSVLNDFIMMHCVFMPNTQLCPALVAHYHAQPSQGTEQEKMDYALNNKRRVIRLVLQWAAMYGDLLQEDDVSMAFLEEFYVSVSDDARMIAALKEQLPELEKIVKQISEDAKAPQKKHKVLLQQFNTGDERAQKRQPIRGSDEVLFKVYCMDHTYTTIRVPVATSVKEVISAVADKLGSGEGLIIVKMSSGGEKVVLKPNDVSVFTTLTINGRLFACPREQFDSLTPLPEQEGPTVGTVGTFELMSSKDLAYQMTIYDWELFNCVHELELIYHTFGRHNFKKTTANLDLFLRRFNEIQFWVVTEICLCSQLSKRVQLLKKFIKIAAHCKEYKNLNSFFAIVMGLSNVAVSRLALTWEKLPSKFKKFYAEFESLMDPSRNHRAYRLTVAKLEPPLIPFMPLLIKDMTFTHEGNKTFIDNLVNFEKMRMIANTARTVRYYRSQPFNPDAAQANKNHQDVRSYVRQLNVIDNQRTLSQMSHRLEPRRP
# Muscarinic acetylcholine receptor M1 (Rattus norvegicus), sequence (P08482 whole entry, looked up): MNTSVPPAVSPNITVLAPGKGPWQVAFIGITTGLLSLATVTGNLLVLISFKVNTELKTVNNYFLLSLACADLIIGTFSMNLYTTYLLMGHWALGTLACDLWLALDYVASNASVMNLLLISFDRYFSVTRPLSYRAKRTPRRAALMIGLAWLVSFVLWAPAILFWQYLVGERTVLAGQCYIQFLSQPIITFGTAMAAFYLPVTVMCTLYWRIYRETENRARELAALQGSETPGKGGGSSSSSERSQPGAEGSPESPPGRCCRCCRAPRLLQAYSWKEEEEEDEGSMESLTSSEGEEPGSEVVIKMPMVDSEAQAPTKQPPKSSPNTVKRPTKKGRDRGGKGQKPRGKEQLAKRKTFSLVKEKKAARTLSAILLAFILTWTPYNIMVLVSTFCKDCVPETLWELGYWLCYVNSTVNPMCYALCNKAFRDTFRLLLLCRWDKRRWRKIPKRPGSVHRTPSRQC
# Glutathione peroxidase 1 (Homo sapiens), sequence (P07203 whole entry, looked up): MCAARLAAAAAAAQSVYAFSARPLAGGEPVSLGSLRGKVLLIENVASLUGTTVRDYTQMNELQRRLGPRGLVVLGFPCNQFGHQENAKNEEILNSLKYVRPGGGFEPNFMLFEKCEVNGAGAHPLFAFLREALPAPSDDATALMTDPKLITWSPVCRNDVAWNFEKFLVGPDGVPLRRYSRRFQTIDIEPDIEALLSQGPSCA
# Rap guanine nucleotide exchange factor 3 (Homo sapiens), sequence (O95398 whole entry, looked up): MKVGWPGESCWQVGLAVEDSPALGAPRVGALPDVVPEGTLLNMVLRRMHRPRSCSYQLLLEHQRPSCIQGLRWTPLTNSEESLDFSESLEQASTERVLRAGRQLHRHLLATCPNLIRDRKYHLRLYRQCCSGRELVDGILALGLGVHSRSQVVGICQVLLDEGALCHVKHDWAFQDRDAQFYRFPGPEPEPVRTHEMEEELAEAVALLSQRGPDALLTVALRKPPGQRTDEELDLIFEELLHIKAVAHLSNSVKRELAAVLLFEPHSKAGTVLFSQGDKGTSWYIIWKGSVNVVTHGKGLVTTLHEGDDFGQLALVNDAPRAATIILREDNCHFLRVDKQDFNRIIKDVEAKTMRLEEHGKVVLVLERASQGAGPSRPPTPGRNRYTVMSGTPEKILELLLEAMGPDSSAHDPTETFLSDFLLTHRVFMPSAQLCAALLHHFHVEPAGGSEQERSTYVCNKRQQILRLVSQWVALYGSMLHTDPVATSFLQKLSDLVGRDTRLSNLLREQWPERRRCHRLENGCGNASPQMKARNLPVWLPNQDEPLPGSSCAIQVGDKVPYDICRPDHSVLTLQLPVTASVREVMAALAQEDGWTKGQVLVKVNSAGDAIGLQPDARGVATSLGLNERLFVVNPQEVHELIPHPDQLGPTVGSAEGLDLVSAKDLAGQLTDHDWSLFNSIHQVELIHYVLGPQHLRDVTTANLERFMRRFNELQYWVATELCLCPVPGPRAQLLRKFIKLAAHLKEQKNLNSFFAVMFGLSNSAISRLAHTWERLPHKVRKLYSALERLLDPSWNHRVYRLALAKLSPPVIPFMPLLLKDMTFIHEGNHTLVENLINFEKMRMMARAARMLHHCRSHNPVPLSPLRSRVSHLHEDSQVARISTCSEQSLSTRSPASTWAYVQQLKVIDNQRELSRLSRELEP
# Nuclear receptor subfamily 1 group I member 3 (Homo sapiens), sequence (Q14994 whole entry, looked up): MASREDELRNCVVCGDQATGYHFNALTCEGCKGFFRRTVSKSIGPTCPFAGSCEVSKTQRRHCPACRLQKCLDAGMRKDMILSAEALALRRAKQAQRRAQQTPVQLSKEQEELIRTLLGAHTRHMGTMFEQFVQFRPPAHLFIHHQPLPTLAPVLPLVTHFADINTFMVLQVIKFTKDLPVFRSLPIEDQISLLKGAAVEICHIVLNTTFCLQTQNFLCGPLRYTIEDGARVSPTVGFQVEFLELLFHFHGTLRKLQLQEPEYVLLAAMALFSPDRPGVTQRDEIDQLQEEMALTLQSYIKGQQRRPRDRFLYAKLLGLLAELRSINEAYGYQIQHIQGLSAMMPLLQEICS
# Pyruvate kinase PKM (Homo sapiens), sequence (P14618 whole entry, looked up): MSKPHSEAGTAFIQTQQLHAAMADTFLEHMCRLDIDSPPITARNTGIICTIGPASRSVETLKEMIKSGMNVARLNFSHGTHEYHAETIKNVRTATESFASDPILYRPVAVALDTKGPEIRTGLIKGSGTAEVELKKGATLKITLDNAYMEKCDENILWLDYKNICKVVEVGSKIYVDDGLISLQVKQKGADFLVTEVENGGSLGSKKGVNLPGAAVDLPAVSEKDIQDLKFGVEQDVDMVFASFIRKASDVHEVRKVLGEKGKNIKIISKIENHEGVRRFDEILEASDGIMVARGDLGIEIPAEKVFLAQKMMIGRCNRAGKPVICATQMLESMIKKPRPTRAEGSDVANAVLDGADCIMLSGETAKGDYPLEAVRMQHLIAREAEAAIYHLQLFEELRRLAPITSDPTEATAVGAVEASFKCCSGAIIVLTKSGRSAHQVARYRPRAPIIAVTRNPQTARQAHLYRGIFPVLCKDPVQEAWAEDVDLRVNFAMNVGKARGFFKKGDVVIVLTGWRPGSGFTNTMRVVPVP
# Pyruvate kinase (Leishmania mexicana), sequence (Q27686 2-499 E452W): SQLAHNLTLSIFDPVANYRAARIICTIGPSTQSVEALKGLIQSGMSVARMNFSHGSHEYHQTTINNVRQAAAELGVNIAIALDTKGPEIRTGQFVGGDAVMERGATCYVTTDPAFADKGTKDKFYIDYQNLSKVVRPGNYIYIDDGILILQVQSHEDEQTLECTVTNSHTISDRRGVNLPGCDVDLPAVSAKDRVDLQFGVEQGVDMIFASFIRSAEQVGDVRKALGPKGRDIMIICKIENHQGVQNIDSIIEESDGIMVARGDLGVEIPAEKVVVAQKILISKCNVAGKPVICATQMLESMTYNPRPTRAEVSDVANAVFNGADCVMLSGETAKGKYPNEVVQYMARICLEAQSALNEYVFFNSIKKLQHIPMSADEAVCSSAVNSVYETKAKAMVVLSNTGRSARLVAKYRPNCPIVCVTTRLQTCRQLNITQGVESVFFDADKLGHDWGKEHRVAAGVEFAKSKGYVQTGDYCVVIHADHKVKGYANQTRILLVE
# Alpha-galactosidase A (Homo sapiens), sequence (P06280 whole entry, looked up): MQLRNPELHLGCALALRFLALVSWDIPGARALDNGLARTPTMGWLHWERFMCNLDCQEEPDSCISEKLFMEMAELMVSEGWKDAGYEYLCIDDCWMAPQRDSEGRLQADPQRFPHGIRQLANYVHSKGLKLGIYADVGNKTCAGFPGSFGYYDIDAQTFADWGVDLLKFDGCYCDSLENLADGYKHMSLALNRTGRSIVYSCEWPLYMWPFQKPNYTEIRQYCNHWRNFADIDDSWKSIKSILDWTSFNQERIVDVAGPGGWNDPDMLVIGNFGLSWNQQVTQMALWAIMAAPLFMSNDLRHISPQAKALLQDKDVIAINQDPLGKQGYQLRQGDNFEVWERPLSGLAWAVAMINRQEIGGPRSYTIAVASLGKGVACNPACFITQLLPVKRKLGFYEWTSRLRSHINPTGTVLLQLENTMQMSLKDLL
smiles,measurement,setting,value
C=CCN1CCc2cc(O)c(O)cc2[C@H](c2ccccc2)C1,Potency,[1],5.01 µM (active)
C[C@@H]1CCN=C(N)S1,Potency,[2],inactive
same,Potency,[3],inactive
same,Potency,[4],inactive
COC(=O)C1=C(C)NC(C)=C([N+](=O)[O-])[C@H]1c1ccccc1C(F)(F)F,Potency,[5],inactive
same,outcome,[6],inactive
same,outcome,[7],inactive
same,Potency,[8],39.3 µM (active)
C[C@@]12C(=O)OC(=O)[C@@]1(C)[C@@H]1CC[C@@H]2O1,Potency,[9],inactive
same,outcome,[7],inactive
same,Potency,[8],inactive
CCCCC[C@H](O)CC(=O)CCc1ccc(O)c(OC)c1,outcome,[10],inactive
same,outcome,[11],inactive
same,outcome,[12],inactive
same,outcome,[13],inactive
CN[C@@H]1[C@H](O)[C@H](O[C@@H]2[C@H](O)[C@@H](O[C@H]3O[C@H]([C@@H](C)NC)CC[C@H]3N)[C@@H](N)C[C@H]2N)OC[C@]1(C)O,outcome,[14],inactive [at 9.52 µM]
same,outcome,[15],inactive [at 9.73 µM]
CCCCCCCCCCCCCCCC(=O)N[C@H](CN1CCOCC1)[C@H](O)c1ccccc1,Potency,[14],inactive
CCC(C)(C)C(=O)O[C@@H]1C[C@@H](C)C=C2C=C[C@H](C)[C@H](CC[C@@H]3C[C@@H](O)CC(=O)O3)[C@H]21,outcome,[7],inactive
same,Potency,[8],49.4 µM (active)
CC/C=C\C/C=C\C/C=C\C/C=C\C/C=C\CCCCCC(=O)O,"viability change, negative = cytotoxic",[10],-12.7% [at 5 µM] (inactive)
same,"activity change, negative = cytotoxicity",[11],-18.6% [at 5 µM] (inactive)
same,activation,[12],-16.7% [at 5 µM] (inactive)
same,"activity change, negative = cytotoxic",[13],-0.254% [at 3.42 µM] (inactive)
CC[C@H](C)C(=O)O[C@H]1CCC=C2C=C[C@H](C)[C@H](CC[C@@H]3C[C@H](O)CC(=O)O3)[C@H]21,Potency,[3],inactive
same,Potency,[16],inactive
same,Potency,[9],inactive
same,outcome,[7],inactive
COC(=O)C1=C(C)NC(C)=C([N+](=O)[O-])[C@@H]1c1ccccc1C(F)(F)F,outcome,[7],inactive
same,Potency,[8],35 µM (active)
CCOC(=O)C1=C(C)NC(C)=C(C(=O)OC)[C@H]1c1cccc([N+](=O)[O-])c1,outcome,[17],inactive
same,outcome,[18],inactive
same,Potency,[16],inactive
same,outcome,[6],inactive
same,outcome,[19],inactive
same,Potency,[9],inactive
CCn1ccnc1C[C@@H]1COc2ccccc2O1,Potency,[3],inactive
same,Potency,[4],inactive
same,outcome,[19],inactive
same,Potency,[9],inactive
same,outcome,[7],inactive
same,Potency,[8],17.5 µM (active)
COc1cc([C@@H]2c3cc4c(cc3C(O[C@@H]3O[C@@H]5CO[C@@H](c6cccs6)OC5[C@H](O)[C@H]3O)C3COC(=O)[C@@H]32)OCO4)cc(OC)c1O (stereo partly drawn),Potency,[15],inactive
CNC(=O)[C@H]1O[C@@H](n2cnc3c(NCc4cccc(I)c4)nc(Cl)nc32)[C@H](O)[C@@H]1O,Potency,[14],inactive
same,Potency,[15],inactive
same,Z-AUC,[20],0.981 (inactive)
same,Z-AUC,[20]; measured here: PEO1 parental Z-AUC,0.685
same,Z-AUC,[20]; measured here: PEO4 Z-AUC,0.71
